Hits are enriched below; roughly 0.9% of the tested compounds scored in any of these assays.
Tat transport: E. coli Tat export inhibitors, primary screen, MC4100, TorA-mCherry reporter, fluorescence, single point | inhibition, % at 10 µM | 0.036% of 340,000 active;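 active = mean replicate inhibition at least 50% and at least half of replicates individually reaching 50%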;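 note: exported cargo escapes ClpAP degradation while cytoplasmic cargo is degraded and loses fluorescence; 0% = median of neutral control wells and 100% = median of NaSCN control wells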
Calb FLC: C. albicans growth inhibition with fluconazole, primary screen, CaCi-2 strain, Alamar Blue fluorescence. C. albicans CaCi-2 (fluconazole-resistant clinical isolate) + fluconazole, 48 h. growth inhibition, % (test concentration not listed). 0.57% of 300,000 active. AID 1979, 2009;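 active = growth inhibition above about 58% in most replicates, limit read from the data, passing the limit was not always enough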;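 note: all wells also contain fluconazole at 8 µg/ml as a sub-toxic cotreatment; 0% = median of DMSO wells and 100% = median of geldanamycin control wells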
AddAB inh: growth inhibition of E. coli expressing H. pylori AddAB, primary screen, AddAB inhibitor project, absorbance | 0.29% of 330,000 active | inhibition, % at 11.9 µM; in the data active = inhibition above about 12%;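 note: 0% = vehicle wells of infected cells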
phage Ecoli inh: growth loss of phage-infected E. coli, primary screen, RecBCD inhibitor project, absorbance, with phage, HTS. inhibition, % at 11.9 µM. 0.26% of 360,000 active. AID 651602, 2012; in the data active = inhibition above about 11%
E coli growth-1: E. coli growth inhibition, primary screen, OD600 | Escherichia coli growth, 23 h; active compounds read low | OD600 absorbance (test concentration not listed) | 0.21% of 330,000 active;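 active = OD600 absorbance below the run mean of sample wells minus 3.6 SD, in any replicate, cut at about 0.56 in these data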
E coli growth-2: E. coli V3065 growth inhibition, primary screen, counter-screen for AddAB inhibitor project, absorbance, OD600; 0.27% of 330,000 active; inhibition, % at 11.9 µM; 18 h; AID 449728, 2010;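 active = inhibition above the campaign's mean inhibition across all tested compounds plus 3 SD, cut at about 9.9% in these data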;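 note: uninfected addAB+ strain grown without phage in ampicillin broth; 0% = DMSO wells and 100% = ciprofloxacin 0.95 µg/ml wells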
The depositor's hits bear a star; · = no result shown.

SMILES	Tat transport	Calb FLC	AddAB inh	phage Ecoli inh	E coli growth-1	E coli growth-2
COc1ccc(C2=NS(=O)(=O)N(C)C(C(=O)NCc3ccco3)=C2)cc1OC	-8.3	-0.4	-1.8	2.0	0.662	-3.4
COc1cccc(NC(=O)CN(C)C(=O)CC2CCCCC2)c1	2.4	·	·	-1.5	0.675	·
CCCn1c(=O)c(C(=O)NCCc2ccc(OC)c(OC)c2)c(O)c2ccccc21	4.8	-8.3	·	2.7	0.665	·
COc1ccc(/C=C2\CCC/C(=C\C=NN(C)C)C2=O)cc1	·	·	·	·	0.672	·
CCCCCCCN(c1ccccc1)[C@@H]1C[C@H]2CCCC(=O)N3CC[C@@H](C1)[C@@H]23	50.8*	·	·	4.4	·	·
Cc1nc2ccccc2cc1C(=O)NN=Cc1cccs1	·	·	·	·	0.666	·
COc1ccccc1C(=O)NNC(=S)NC(=O)c1cc(OC)c(OC)c(OC)c1	-7.7	105.2*	0.3	0.5	0.655	-3.1
NNC(=O)c1cc(-c2cccs2)nc2ccccc12	27.0	104.0*	1.9	-1.4	0.704	-0.2
C=CCn1c(=O)c(C(=O)NCc2ccccc2)c(O)c2ccccc21	1.2	4.9	11.1	9.9	0.675	11.2*
Cc1sc2cc3c(c(C(=O)c4ccccc4)[n+]2c1C)-c1cccc2cccc-3c12	·	56.7	6.2	3.0	0.557	-0.3
O=C(Nc1ccc([N+](=O)[O-])cc1Cl)c1cccc([N+](=O)[O-])c1	·	·	·	-0.3	·	·
NC(=O)NN=Cc1ccc(-c2cccc(C(F)(F)F)c2)o1	·	·	·	·	0.652	·
Cc1cccc(N2CCN(C(=O)c3cn(C)c(=O)c4c3c3ccccc3n4C)CC2)c1C	37.2	56.7*	-2.2	·	0.7	-1.9
CCCCCc1ccc(OCCCC[n+]2ccccc2)c(CCCCC)c1	31.0	100.3*	-1.9	·	0.592	-1.5
O=c1cc(CN2CCN(Cc3ccccc3)CC2)c2ccc(O)c(O)c2o1	-4.4	88.0*	0.7	2.8	0.64	-2.8
Cc1ccc(-n2[nH]c(C)c(C=Nc3ccc(S(=O)(=O)Nc4nccs4)cc3)c2=O)c(C)c1	·	-0.1	12.6*	·	0.614	5.7
C#CCOCCOCCOCCNc1nc(N2CCN(C(=O)C(CCC(=O)O)n3cc(C(N)CC(C)C)nn3)CC2)nc(N2CCN(C(=O)C(CCC(=O)O)n3cc(C(N)CC(C)C)nn3)CC2)n1 (stereo not drawn)	·	·	·	·	0.696	·
COc1ccc(OC)c(-c2cc(C(=O)NN=Cc3ccc(F)cc3)c3ccccc3n2)c1	·	·	·	·	0.669	·
O=C(CSc1ccc(-c2ccccn2)nn1)c1ccc(F)cc1	0.3	-5.8	8.3	3.6	0.699	11.4*
C=CCOc1ccc(C=NNC(=O)C(C)Sc2ccccn2)cc1OCC (stereo not drawn)	·	·	·	·	0.62	·
CC(C)C(=O)NC(c1cccs1)c1cc([N+](=O)[O-])c2cccnc2c1O (stereo not drawn)	-4.8	89.8*	-2.4	·	0.672	-2.1
CCn1cc(C(=O)NCc2cccc(C(F)(F)F)c2)c(=O)c2ccc(C)nc21	-9.6	2.9	3.4	-0.7	0.456*	0.8
CCCCCCCCCCCCCCCC(=O)OC(CC(=O)O)C[N+](C)(C)C (stereo not drawn)	53.9*	·	-2.3	1.9	0.642	-2.1
O=C(Nc1ccc([N+](=O)[O-])cc1Cl)c1cc(Cl)ccc1O	-22.2	·	-2.7	3.3	0.448*	-0.4
C/C(=N\NC(=O)c1cc(-c2cccs2)nc2ccccc12)c1ccccn1	0.1	95.0*	1.7	0.5	·	-1.2
SMILES	Tat transport	Calb FLC	AddAB inh	phage Ecoli inh	E coli growth-1	E coli growth-2
CCOC(=O)CN1C(=O)NC(CCc2ccccc2)C(C(=O)OC)C1C (stereo not drawn)	·	·	·	·	0.666	·
O=[N+]([O-])c1ccc(Cl)c(C=NNc2nc(N3CCOCC3)nc(N3CCOCC3)n2)c1	·	·	·	·	0.737	·
COc1cc(OC)cc(C(=O)NC2CCN(Cc3nnnn3Cc3ccc(F)cc3)CC2)c1	1.6	116.4*	1.2	3.6	0.674	-0.3
O=C(CCS(=O)(=O)c1cccc2nsnc12)N1CCN(C(=O)c2ccco2)CC1	0.9	56.6*	-0.7	2.8	0.655	2.2
COc1cccc(C=NNC(=O)c2ccccc2N(Cc2ccccc2)S(=O)(=O)c2ccccc2)c1OC	·	·	·	·	0.738	·
Clc1ccc(OCCCNCc2ccccc2)c2ccccc12	-9.5	17.4	1.1	4.4	0.395*	0.9
Cc1ccc(CN2CC(=O)N3C4c5cc(Cl)ccc5OCC4C(c4ccccc4)[C@]3(C)C2=O)cc1 (stereo partly drawn)	·	·	·	·	0.682	·
Cc1nc2ccccc2c(=O)n1N=Cc1ccc2ccccc2c1O	·	·	·	·	0.672	·
CN1CCN(C(=O)/C=C/c2ccccc2)CC1	-4.9	14.9	2.8	2.7	0.695	1.2
COc1ccc(-c2cc(C(=O)Nc3nc4c(C)cccc4s3)c3ccccc3n2)cc1OC	-7.8	3.5	-0.5	1.3	0.737	-3.2
CCCCCc1ccc(OCCCC[n+]2cccc(C)c2)c(CCCCC)c1	30.2	105.7*	1.2	5.9	·	-0.2
COCCSc1nnc(NC(=O)C2CC(=O)N(c3ccc(C)cc3)C2)s1 (stereo not drawn)	18.1	99.2*	-1.9	2.3	0.657	-0.5
Cc1c(Cl)c(C(F)F)nn1CC(=O)NC1C(=O)N2C(C(=O)O)=C(CSc3nnnn3C)CSC12 (stereo not drawn)	-3.0	28.2	·	6.0	0.65	·
Cc1cc(/C=N/n2c(COc3ccccc3C)nc3ccccc3c2=O)c(O)c([N+](=O)[O-])c1	-6.7	90.7*	0.9	2.7	·	1.6
COc1ccc(/C=N/NC(=O)c2ccncc2)cc1OC	-3.3	24.8	2.7	0.1	·	1.0
CC(=O)NC(CC(=O)NC(C)c1ccc(Cl)cc1Cl)c1ccccc1 (stereo not drawn)	-12.3	4.5	-1.7	3.2	0.713	0.4
NC(=O)C1CC2(CC(c3cccc(NC(=O)COc4ccc(Cl)cc4)c3)=NO2)CN1C(=O)Cc1ccc([N+](=O)[O-])cc1 (stereo not drawn)	·	·	·	·	0.69	·
Cc1ccc(-n2ncc(Br)c(Br)c2=O)cc1	-4.3	96.6*	·	·	0.637	·
CC1(C(=O)N/N=C/c2ccc([N+](=O)[O-])o2)CC1(Br)Br (stereo not drawn)	-3.9	91.5*	5.4	5.4	·	4.8
CC1CN(C(C)CO)C(=O)c2cc(NC(=O)Nc3ccc(C(F)(F)F)cc3)ccc2OC1CN(C)S(C)(=O)=O (stereo not drawn)	·	·	·	·	0.702	·
Cc1ccc(CNC(=O)CSCc2cccc(F)c2)cc1	0.5	93.9*	0.6	3.5	0.695	1.7
O=C(Nc1ccccc1C(=O)NC1CC1)c1ccc([N+](=O)[O-])o1	-2.5	·	·	15.7*	0.525	·
O=C(Nc1ccncc1)c1ccc(Br)cc1	-8.6	92.7*	2.8	2.9	0.646	2.1
CC(O)=C(C#N)c1nc2ccccc2[nH]1	·	·	·	·	0.706	·
CC(=O)NN1C(=O)c2ccccc2NC1c1cccc([N+](=O)[O-])c1 (stereo not drawn)	4.2	-5.6	0.8	2.5	0.655	0.5
O=C(CN1C(=O)S/C(=C\c2ccccn2)C1=O)Nc1ccccc1	4.0	109.0*	·	4.0	0.714	·
C=CCc1cccc(C=NNC(=O)CCC(=O)Nc2ccc(C)cc2)c1O	·	·	·	·	0.75	·
COc1ccccc1NC(=O)CSc1ccc(-c2ccccn2)nn1	1.0	·	10.6	11.7*	0.697	9.1
NC(=S)n1[nH]c(-c2ccccc2)c(N=Nc2ccccc2C(=O)N2CCOCC2)c1=O	-5.4	100.3*	-1.3	2.2	0.708	-1.6

From PubChem BioAssay
